Consider 25 molecules from PubChem BioAssay AID1645870 (National Center for Advancing Translational Sciences (NCATS), 2021).

Several values for one entry are separate records, joined by “and”; a condition that tells them apart may be missing. Equal entries are not always repeated. Out of some 59,000 compounds screened, about 1,500 (2.5%) were called active. Inconclusive results (about 10%) are left out. Calls follow the shape of the dose curve; as a rule, active = well fitted inhibition curve with a large enough effect; inconclusive = small, poorly fitted or top-dose-only effect; inactive = flat fitted curve, though single readings scatter. What follows is part of a selection rich in actives, with near analogues and random picks from the rest.
Potency is read from the fitted curve at half-maximal effect.

Sequence of N-terminal Xaa-Pro-Lys N-methyltransferase 1 (Homo sapiens) (Q9BV86 whole entry, looked up): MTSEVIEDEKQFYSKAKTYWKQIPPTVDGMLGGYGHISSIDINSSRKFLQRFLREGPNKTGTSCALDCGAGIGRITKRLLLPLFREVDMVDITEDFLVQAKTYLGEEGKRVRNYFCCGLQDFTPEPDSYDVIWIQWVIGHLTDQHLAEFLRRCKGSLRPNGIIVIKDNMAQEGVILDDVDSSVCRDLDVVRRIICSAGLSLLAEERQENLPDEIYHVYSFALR

In the assay the target is N-terminal Xaa-Pro-Lys N-methyltransferase 1 (Homo sapiens) (UniProt Q9BV86). Put plainly: Primary qHTS for Inhibitors of N-terminal methyltransferase 1 (NTMT1): MTaseGlo Assay. Also: nearly all actives have a fitted effect of over 65% in size.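 As to activity change, negative = inhibition: plate controls were DMSO vehicle for no effect and no enzyme for full effect.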 Conditions: NTMT1 MTase-Glo SAH luminescence, purified enzyme; series mostly up to 114 µM; activity change, negative = inhibition: at the top concentration. From the text:
Assay Submitter (PI): Rong Huang Ph.D.
Purdue University, West Lafayette, IN 47907
The N-terminal methytransferase 1 is the first methyltransferase that methylates protein alpha-N-amines and plays an important role in regulating cell mitosis, chromatin interactions and DNA repair. It is observed to be over-expressed in various cancer patient tissues like malignant melanoma and colorectal cancer tissues. Knockdown of NTMT1 in cancer cells causes cell mitotic defects and enhances sensitivity to DNA damaging chemotherapeutics. […] These critical cellular processes in which NTMT1 is implicated, coupled with emerging links to cellular dysfunction, strengthen the inference that NTMT1 is a compelling novel anticancer target. Progress have been made in understanding the molecular properties of NTMT1 and the biological consequences of protein alpha-N-terminal methylation, but there are no specific small molecule probes available for NTMT1 to fully characterize its MTase activity. To address this unmet need, a panel of assay is created and established to enable quantitative high-throughput screening (qHTS) for novel, potent, and selective small molecule NTMT1 inhibitors. Two orthogonal qHTS that use different reagents (ThioGlo vs. MTaseGlo) are developed for primary robotic screening against the NCATS chemical library of more than 400,000 small molecules. Identified inhibitors are reacquired, validated, and further characterized.
MTaseGlo Assay is a luminescence screen that measure the activity of methyltransferases based on the reaction product S-adenosyl homocysteine (SAH). The substrate SAM is converted to SAH upon enzyme activation. MTase-Glo reagent and detection solution convert SAH to ATP and measure the light from the luciferase reaction.
Materials: NTMT1 enzyme, substrate SPKRIA, control peptide RCC1-6 is provided by the Huang laboratory.
SEQUENCE No. (e.g., 1, 2, 3, etc.); […] (e.g., Cells, Incubation, Reagent, etc.); VALUE; DESCRIPTION
1; Enzyme; 3 uL; Dispense enzyme mixture (final concentrations of 125 nM NTMT1 and 100 uM SAM) into Greiner 1536-well white / solid bottom assay plate (Greiner Bio One, Monroe, NC).
2; Compounds; 23 nL; Compounds and controls were transferred via a Kalypsys Pin Tool (Wako USA) equipped with a 1536-slotted pin array (Wako Automation, Richmond, VA)
3; Incubation; 15 min; Incubate at room temperature
4; Substrate; 1 uL; Dispense 1 uL of substrate at final concentration of 1 uM. Buffer solution was dispensed in control wells. The assay plate was covered with metal lids.
5; Incubation; 30 min; Incubate at room temperature, protected from lights.
6; Reagent; 1 uL; Dispensed 5x MTase-Glo detection reagent (R) into the assay plate. The plate was covered with metal lids.
7; Incubation; 30 min; Incubate the assay plates at room temperature in the dark to allow for SAH to be converted to ADP.
8; Reagent; 5 uL; Dispense 5 uL of 1x MTase-Glo Detection Solution (R) to allow for ADP to be converted to ATP which was then detected with a luciferase reaction.
9; Centrifuge; 15 sec; Centrifuge the assay plate for 15 seconds at 1000 RPM.
10; Incubation; 30 min; Assay plates were incubation at room temperature in the dark.
11; Detection; Luminescence; Plates were read on ViewLux detector (PerkinElmer). Data were normalized to no-enzyme (0% activity) and no-inhibitor (DMSO; 100%) controls, and the resulting percent inhibition data were fitted to a 4-parameter Hill equation using GraphPad Prism.
`COc1cc2ncnc(Nc3cccc(Cl)c3F)c2cc1OC(=O)N1CCN(C)C[C@H]1C`: the Potency is 35.5 µM (active) and 39.8 µM (active).
As for `COc1ccc(C2Nc3ccccc3C(=O)N2Cc2ccccc2)cc1COc1ccc(C(N)=O)cc1` (stereo not given), the “activity change, negative = inhibition” value was 16% [at 57.5 µM] (inactive).
Consider `CC(C)(C)OC(=O)N1CCN(c2ccc(NCc3ccc4c(-c5ccc(F)cc5)cc(=O)oc4c3)cc2)CC1`, for which the “activity change, negative = inhibition” value was -18.2% (inactive).
Take `COc1ccc(C2Nc3ccccc3C(=O)N2Cc2cccc(OC)c2OC)cc1COc1c(C)cc(NC(C)=O)cc1C` (stereo not given): the “activity change, negative = inhibition” value was -0.852% (inactive).
Same read-out and setting: in the case of `CCCN(CCC)CCCNC(=O)Cn1ncc2c3ccccc3n(Cc3ccccc3)c2c1=O` it was -15.4% (inactive).
As for `Cc1cccc(N2CCN(c3ccc(C(=O)O)cc3NC(=O)c3ccccc3F)CC2C)c1` (stereo not given), the Potency is 70.8 µM (active).
As to `Cc1c(Cl)cccc1S(=O)(=O)Nc1nc(CCN2CCOCC2=O)cs1`, the Potency entry was “inactive”.
As to `COc1cc2nc(Nc3ccccc3)nc(NC3CC3)c2cc1OC`, the Potency was 50.1 µM (active).
The same measure, in the same setting: in the case of `CC(C)(C)NS(=O)(=O)c1cccc(Nc2nn3c(=O)c4ccccc4nc3s2)c1` it was “inactive”.
Regarding `CC1=C(C(=O)Nc2ccccc2C)C(c2ccccc2Br)N=C(Nc2nc3ccccc3o2)N1` (stereo not given), the “activity change, negative = inhibition” value is 10.4% (inactive).
On to `O=C(Nc1ccc(Cl)c(Cl)c1)Nc1nnc(C2CCCCC2)s1`, for which the “activity change, negative = inhibition” value is 4.94% (inactive).
For the molecule `Cc1cn(CCN2CCN(c3ccccc3-c3cc(C#N)cc(C(=O)NCCCN4CCCC4)c3)CC2)c2ccccc12`, the Potency is 50.1 µM (active).
For the molecule `COc1cccc(C(=O)Nc2nnc(S(=O)(=O)N3CCOCC3)s2)c1`, the “activity change, negative = inhibition” value was 9.65% (inactive).
On the same count and under the same terms, next, `O=C(CNC(=O)c1ccc(Cl)cc1Cl)OC(C(=O)Nc1cc(C(F)(F)F)ccc1Cl)c1ccccc1` (stereo not given): 14.1% (inactive); `CNc1oc(-c2ccc(-c3ccccc3)cc2)nc1C#N`: -2.96% (inactive); `Cc1cc(-c2nnc3n2CCCCC3)c(C)n1-c1cccc(Cl)c1`: -10.6% (inactive).
Consider `CCCCc1nn2c(=O)cc(COC(=O)c3cccc(NC(=O)COc4ccccc4)c3)nc2s1`, for which the “activity change, negative = inhibition” value was 12.9% (inactive).
On the same count and under the same terms, in the case of `O=C(Cc1ccc(Cl)c(Cl)c1)Nc1ccc([S+](=O)([O-])Nc2cccc([N+](=O)[O-])c2)cc1` it was 5.18% (inactive).
Turning to `O=C(Nc1nc(-c2ccccc2)cs1)c1ccccc1-n1cnnn1`, the “activity change, negative = inhibition” value was -8.17% (inactive).
Still for that read-out and setting: in the case of `CCOc1ccccc1NC(=O)CN1CCN(S(=O)(=O)c2ccc(Br)cc2)CC1` it was -13.4% (inactive).
As to `Cc1cc(N[S+](=O)([O-])c2ccc(NC(=O)Cc3ccc(F)c(C(F)(F)F)c3)cc2)no1`, the “activity change, negative = inhibition” value is 11.7% (inactive).
On the same count and under the same terms, next, `CCN(CCCNC(=O)Cn1ncc2c3ccccc3n(C)c2c1=O)Cc1ccccc1`: 4.28% (inactive); `O=C(Nc1cc(Cc2ccccc2)ccn1)c1ccc(-c2cccc([N+](=O)[O-])c2)o1`: 9.38% (inactive); `Cc1cc(-c2nnc3n2CCCCC3)c(C)n1-c1ccc(C(F)(F)F)cc1`: 8.06% (inactive).
With `CCCN1CCN(CCCNC(=O)c2ccc3nc(Cc4ccccc4)oc3c2)CC1`, the “activity change, negative = inhibition” value was 1.05% (inactive).
